# Measured values taken from ChEMBL document CHEMBL4513216, “Probing the Open Global Health Chemical Diversity Library for Multistage-Active Starting Points for Next-Generation Antimalarials” (ACS Infect Dis, 2020).
# Screen size: about 69,000 compounds; about 8,600 (12%) showed an effect of 50% or more. The full list was thinned out, with strong results kept by preference.
# Test system: Plasmodium berghei
# Experiment: Screen against P. berghei liver stage (PbLuc), transformed with Luciferase, at 10uM
# Assay type: functional, HepG2
# Details: tested at 10 uM
row,Compound,INHIBITION
1,Cc1cc(N2CCCC(O)(CN(C)C)C2)c2cc3c(cc2n1)OCO3 (stereo not drawn),11.6%
2,O=C(CS(=O)(=O)C1CCCC1)NC(c1ccc(F)cc1)C1CC1 (stereo not drawn),-32.6%
3,COCCNC(=O)c1cc(C(C)C)nc(N2CCCCC2)n1,52.4%
4,CN(CCCC1CCCO1)S(=O)(=O)NCc1ccccc1 (stereo not drawn),16.1%
5,Cn1c(CN2CCCCCC2)cc(=O)c(O)c1CN1CCCC1,63.1%
6,O=C(c1cc(Cl)c(Br)[nH]1)N1CCN(Cc2ccco2)CC1,63.8%
7,O=S(=O)(NCC1COc2ccccc2C1)N1CCCC1 (stereo not drawn),-30%
8,CN1CCCC1CCn1ccnc1-c1nc2ccccc2[nH]1 (stereo not drawn),53.9%
9,Cc1cc2ccccc2n1CC(=O)NCC(=O)N1CCOCC1,8.41%
10,CN1CC(=O)N(c2cnn(C)c2)CC12CCN(Cc1nccn1C)C2 (stereo not drawn),11.8%
11,COCc1n[nH]c2c1CN(Cc1ccccn1)C2,47.5%
12,c1ccc(CN2CCc3ncnc(C4CC4)c3CC2)cc1,0.164%
13,CCC1(CO)CCCN(C(=O)c2ccc(N3CCN(C)CC3)cc2)C1 (stereo not drawn),53.5%
14,Cc1ccccc1CN(Cc1ccc(S(C)(=O)=O)cc1)CC(C)C,78.9%
15,Cc1occc1C(=O)Nc1cccc(C(=O)OCC2CCCN2)c1 (stereo not drawn),-24.7%
16,c1cnc(N2CCOC3(CCN(CC4CCCCC4)CC3)C2)nc1,34.7%
17,CS(=O)(=O)N1C[C@H]2CCC[C@@]2(COCC2CCOCC2)C1,5.36%
18,Cc1csc(N2CCN(CC(=O)Nc3nncs3)CC2C)n1 (stereo not drawn),40.9%
19,Cc1ncc(CNC(=O)N(C)Cc2ccc([S+](C)[O-])cc2)s1 (stereo not drawn),40.5%
20,CCOCC1CN(Cc2ccco2)Cc2nccn2C1 (stereo not drawn),10.7%
21,O=C(NCC1CC1)c1cc2c(s1)CCN2C(=O)c1ccc(F)cc1,4.57%
22,CC(CNC(=O)CCc1ccco1)N1CCc2sccc2C1 (stereo not drawn),42.5%
23,O=C(C[S+]([O-])Cc1ccc(F)cc1Cl)N1CCc2sccc2C1 (stereo not drawn),-3.96%
24,Cc1cc(C)nc(Nc2ccc(C3CCCCN3)cn2)n1 (stereo not drawn),-0.232%
25,CN(Cc1ccco1)C(=O)NC1CCCN(c2ncccn2)C1 (stereo not drawn),4.865%
26,CCOc1cc(C(=O)N2CCCC(n3nc(C)nc3C)C2)ccn1 (stereo not drawn),-11.9%
27,Cc1cccc(CN2CCCn3c(nnc3Cn3cccn3)C2)n1,-23%

row,Compound,INHIBITION
1,Cc1ccc(C(=O)NS(=O)(=O)c2ccccc2C)c(=O)[nH]1,24.6%
2,C1CCC(CO[C@@H]2CC[C@H]3[C@H]2OCCN3CC2CCOCC2)C1,65.6%
3,O=C(O)Cn1ccc(=O)c2ccc(Cl)cc21,11.1%
4,Clc1ccc2[nH]c3c(c2c1)CCCC3c1nn[nH]n1 (stereo not drawn),30.2%
5,CN(C)CCNC(=O)[C@H]1C[C@H]2CN(C(=O)NC3CCCC3)C[C@@H]1O2,6.83%
6,COCCN1CC[C@]2(CN(C(=O)c3ccc[nH]3)C[C@H]2C)C1=O,61.3%
7,COC(=O)CC(C)(C)CC(=O)N1CCC(C(F)(F)F)CC1,24.6%
8,Cc1nn(C)c(C)c1C1CCCN1C(=O)c1ccc(C(N)=O)cn1 (stereo not drawn),9.555%
9,O=C1CC[C@@H]2[C@@H](CCN2C(=O)C2CCOCC2)N1CC1CC1,18.5%
10,Cc1cc(Cc2ccc(S(=O)(=O)N3CCCC3)cc2)c(=O)[nH]n1,20.9%
11,COC1C[C@@H]2CN(C(=O)c3[nH]nc4c3CCCC4)C[C@@H]2C1 (stereo partly drawn),24.8%
12,Cn1cc(NC(=O)c2cccc(-n3cnnn3)c2)cn1,53.7%
13,O=C(C[C@@H]1COC[C@H]2CN(CC3CCOCC3)C[C@@H]12)N1CCCCO1,76.4%
14,Cc1cc(C)n(CC2CCCN2C(=O)c2ccc(NC3CC3)nc2)n1 (stereo not drawn),-5.07%
15,Cc1ccc(CN2CC[C@H](O)[C@@H](n3ccc(=O)[nH]c3=O)CC2)cc1,37.6%
16,COC(=O)c1ccccc1S(=O)(=O)NC(=O)c1cccc2c1OCCO2,-7.36%
17,Cc1cnn(CCNCc2ccccc2F)c1,-14.6%
18,CS(=O)(=O)N1Cc2nc(C(=O)NCc3ccccc3)oc2C1,24.6%
19,COCC(=O)N1CCc2ccccc2C12CCNCC2,40.5%
20,Fc1cnc(N2CC3(CCN(Cc4ccsc4)C3)C2)nc1,52%
21,Cc1occc1C(=O)N1CCCn2cnc(CN3CCCC3=O)c2C1,34.2%
22,Cc1ccc(NC(=O)Cc2cnc3n(C)c(=O)[nH]c(=O)n23)cc1,0.207%
23,CC(C)C(=O)N1CC2(CCN(CC(C)(C)C)CC2)C1,1.34%
24,CCC(CC(=O)Nc1ccc2c(c1)CC(=O)N2)c1ccccc1 (stereo not drawn),49.1%
25,CN(C)C(=O)C1OC2(CCN(C(=O)N(C)C)CC2)c2ccccc21 (stereo not drawn),14.1%
26,COC(=O)NCCCn1ccnc1-c1ccccc1,-17.4%
